# Screens: PubChem, National Center for Advancing Translational Sciences (NCATS)
# This is a sample that favours compounds with a hit; in the whole collection about 14% have one here.
# Pf growth 96h: inhibits malaria parasite growth, 96 h. P. falciparum luciferase reporter growth, 96 h. Potency, µM (series often up to 28.7 µM), for inactives: top-dose activity change, negative = inhibition, usual class: inhibitors. 320,000 compounds, 6.9% hits. AID 504834; also: potency is read from the fitted curve at half-maximal effect
#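 Infected RBCs, 2% Hct / 0.05% parasitemia final; luciferase-reporter P. falciparum; cpd 96 h, 37 C, 5% CO2; luciferase detection reagent; luminescence.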
# Giardia FBPA inh: Giardia lamblia aldolase inhibition; A8B2U2; purified Giardia FBPA; Potency, µM (highest dose often 59.6 µM), without a hit: at the top dose activity, negative = inhibition, hits mostly inhibitors; 290,000 compounds, 0.71% hits; AID 2451; also: potency is read from the fitted curve at half-maximal effect; nearly all actives have a fitted effect of over 55% in size
# Target sequence (A8B2U2 whole entry, looked up): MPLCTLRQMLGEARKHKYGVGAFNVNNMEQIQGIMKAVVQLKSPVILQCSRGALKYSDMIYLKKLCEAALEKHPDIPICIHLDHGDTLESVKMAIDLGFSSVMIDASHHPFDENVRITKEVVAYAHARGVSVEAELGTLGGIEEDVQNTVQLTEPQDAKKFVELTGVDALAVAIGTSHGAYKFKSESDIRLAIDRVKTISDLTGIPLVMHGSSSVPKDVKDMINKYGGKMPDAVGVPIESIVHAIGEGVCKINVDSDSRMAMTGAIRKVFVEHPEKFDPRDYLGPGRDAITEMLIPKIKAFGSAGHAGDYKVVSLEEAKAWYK
#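 Giardia FBPA (40 nM reagent) was preincubated 10 min at RT with compound (up to 57.5 uM final), then substrate plus GAPDH/TPI/NAD/arsenate coupling system with diaphorase/resazurin was added; resorufin fluorescence (525/598 nm) was read after 20 min.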
# Pf growth 48h: P. falciparum growth inhibition at 48 hours (one generation). 310,000 compounds, 5.9% hits. Potency, µM (series often up to 28.7 µM), without a hit: at the highest dose activity change, negative = inhibition, usual class: inhibitors. P. falciparum luciferase growth in erythrocytes, 48 h; also: potency is read from the fitted curve at half-maximal effect
#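 Firefly luciferase activity from engineered P. falciparum reports growth; inhibitors lower the luminescent signal. Cultures contained 2% hematocrit erythrocytes at 0.1% final parasitemia.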
# HCMV inh: inhibitors of human cytomegalovirus. HFF cells, HCMV-luciferase reporter, 72 h; stronger effect = lower value. activity change, negative = inhibition, % at 57.5 µM. 410,000 compounds, 4.5% hits. AID 1259415; in the data active = activity change below about -60%; inconclusive = no clear call, values can overlap the other calls; inactive = above about -39%
#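 Compounds were evaluated in HFFs infected with an HCMV luciferase reporter virus (MOI 1 PFU/cell). Luciferase in lysates collected 72 h post infection served as the replication measure.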
# Sm TGR block: S. mansoni TGR enzyme inhibition; Q962Y6; purified TGR, DTNB reduction, TNB absorbance 405 nm; Potency, µM (highest dose often 114 µM), inactives show at the top dose activity change, negative = inhibition, most hits filed as inhibitors; 360,000 compounds, 3% hits; AID 485364; also: potency is read from the fitted curve at half-maximal effect; nearly all actives have a fitted effect of over 60% in size
#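 TGR 20 nM + NADPH 100 uM (dispensed conc.), cpd preinc 15 min RT; start with NADPH (500 uM addition) then DTNB (15 mM addition). Kinetic TNB absorbance, 405 nm filter. Four-parameter Hill fit across titration.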
# * hit, by the source's call; u = inconclusive; x = no result given; [ ] = remark or other dose. Unless noted, calls follow the shape of the dose curve; as a rule, active = well fitted curve in the direction sought with a large enough effect; inconclusive = small, poorly fitted or top-dose-only effect, or another doubt; inactive = no such curve, though single readings can be large; an effect the other way counts as inactive or inconclusive. % is scaled to controls: 0 for no effect and ±100 for the full control effect.
SMILES,Pf growth 96h,Giardia FBPA inh,Pf growth 48h,HCMV inh,Sm TGR block
NC(=O)c1ccc2nc(-c3ccc(Oc4ccc(Cl)cc4)cc3)[nH]c2c1,x,-12%,x,x,x
COc1ccc(C(=O)c2c(-c3cccc(C)c3)oc3ccc(N4CCOCC4)cc23)cn1,u,7%,u,-73*,-17%
CCNC(=O)Oc1ccc[nH]c1=O,u,4µM*,-6%,-19,u
CSc1nn(Cc2ccc(Cl)cc2)c(N(C(C)=O)C(C)=O)c1S(=O)(=O)c1ccccc1,x,x,x,-37,u
O=C(Cn1ccc(NC(=O)OCc2ccccc2)nc1=O)NCCc1ccccn1,-18%,x,30%,-3,32µM*
CCOC(=O)/C(C#N)=C/c1c(N2CCN(c3ccc(OC)cc3)CC2)nc2c(C)cccn2c1=O,12µM*,-14%,9.3µM*,-11,-3%
CCOC(=O)N1CCN(C(=O)CSc2cc(C)nc3c(-c4ccccc4OC)c(C)nn23)CC1,11%,9%,4.7µM*,x,-23%
O=C(Nc1ccccc1)OCCc1ccccn1,x,x,x,24,x
CO/N=C/NC(=O)Cc1cn(-c2ncc(C(F)(F)F)cc2Cl)c2ccccc12,-32%,0%,x,-36,-19%
Cc1cccn2c(=O)c(C=O)c(Sc3ncccn3)nc12,-26%,1%,u,198,22µM*
CCOC(=O)N1CCN(C(=O)c2ccc(NS(=O)(=O)c3ccc(C)cc3)cc2)CC1,-13%,-8%,-29%,-76*,3%
NC(=O)CC(NC(=O)Cc1ccc(Br)cc1)c1ccc(NCCN2CCCCC2)c([N+](=O)[O-])c1 (centres undefined),0.01µM*,1%,29%,2,-25%
O=C(C1=C[C@H](c2csc3ccccc23)C[C@H](OCc2ccc(CO)cc2)O1)N1CCOCC1,u,-1%,-25%,20,-29%
CC(C)N(C)c1ncnc2c1ncn2[C@H]1CN(Cc2ccc(F)cc2)C[C@@H](CO)O1,x,x,x,1,x
Cc1nn(-c2ccc(N3CCCC3)nn2)c(C)c1CCC(=O)NCc1ccc(F)cc1,x,x,x,u,1%
COC(=O)c1cc(NC(=O)c2ccccc2)c(=O)oc1C,44%,3%,0%,-34,-20%
CN(C)/C=N/c1c(C(=O)NCc2ccccc2)nnn1Cc1ccccc1,8%,4%,2.6µM*,-5,3%
COc1cc2[nH]c(=S)nc(NCc3ccc(Cl)cc3)c2cc1OC,u,15%,12µM*,u,-17%
O=C1Nc2ccccc2N=C(c2ccccc2)C1Br (centres undefined),-21%,u,18%,-24,40µM*
CCc1cc2c(=O)c(-c3cnn(-c4ccccc4)c3)c(C(F)(F)F)oc2c(CN(C)C)c1O,x,-3%,6.6µM*,-27,-3%
c1ccc(-c2nc(CSc3nnnn3-c3ccccc3)cs2)cc1,-15%,6%,31%,32,-17%
Cc1ccc2c(c1)N(C(=O)Nc1cccc(C)c1C)CCO2,x,x,x,-4,-4%
O=C1CC(N2CCN(c3ccccc3F)CC2)C(=O)N1c1ccc(F)cc1 (centres undefined),x,x,x,8,x
COc1ccc(C2CC(C(F)(F)F)n3nc(C(=O)N(C)Cc4cn(C)nc4C)c(Cl)c3N2)cc1 (centres undefined),0%,-5%,15µM*,-26,-19%
COc1cccc(C2CC(=O)Nc3c2c(=O)n(C)c2ncnn32)c1OC (centres undefined),x,x,x,7,-4%
SMILES,Pf growth 96h,Giardia FBPA inh,Pf growth 48h,HCMV inh,Sm TGR block
O=C(C1CCCN1S(=O)(=O)c1cccc2nsnc12)N1CCN(c2ccc(F)cc2)CC1 (centres undefined),-11%,x,u,-66*,-8%
CCN1CCN(C(c2ccccc2)c2c(O)cc(C)n(CCOC)c2=O)CC1 (centres undefined),x,x,x,1,4µM*
CNC(=O)c1ncoc1-c1ccc(Cl)cc1,50%,1%,34%,-11,1%
Cc1noc(C)c1COc1ccc(C(=O)OCC(=O)N2c3ccccc3NC(=O)C2(C)C)cc1,u,-18%,x,7,-13%
Cc1cc(Br)ccc1NC(=O)CN(C)Cc1cccs1,3%,7%,u,-21,10%
Cc1cccc(C)c1-n1nnnc1C(c1ccnc2ccccc12)N1CCCN(C(=O)OC(C)(C)C)CC1 (centres undefined),x,x,x,-21,x
CC12Cc3ccc4ccccc4c3C=C1C[N+](C)(C)C2 (centres undefined),1.7µM*,0%,x,u,-3%
CCN(CC)S(=O)(=O)c1ccc(NC(=O)c2ccc(Sc3nncn3C)c([N+](=O)[O-])c2)cc1,u,3%,12µM*,-81*,2%
C#Cc1ccc(NC(=O)C2(C)CCN2C(=O)c2cc(C)n(C)n2)cc1 (centres undefined),x,x,x,1,x
S=c1[nH]nc(CSCCOc2ccccc2)o1,3%,u,11%,3,8%
COC(=O)c1nn(-c2cccc(C)c2)c2nnc(Cc3ccc(C)cc3)c(=O)n12,-12%,3%,16%,-12,-1%
C[C@]12C(=O)N(c3ccccc3)C(=O)N1[C@@H]1c3ccccc3OC[C@@H]1[C@H]2c1ccccc1,4%,5%,u,-13,17%
CC1(C)CC(=O)C2=C(C1)OC(N)=C(C#N)C2c1cccc(OC(=O)c2ccco2)c1 (centres undefined),2.9µM*,-1%,-6%,43,-27%
COc1ccc(-c2ccc3c(c2)S(=O)(=O)c2cccc(C(=O)NC[C@@H]4CCCO4)c2C3=O)cc1OC,u,x,13µM*,17,u
Cc1cccn2c(=O)c3cc(C(=O)NC4CCCC4)c(=N)n(Cc4ccc(F)cc4)c3nc12,u,0%,u,-16,-17%
O=C(CCl)N(C1CCCC1)C1CCS(=O)(=O)C1 (centres undefined),u,-6%,u,-83*,16µM*
COc1cc([C@H]2OC[C@H]3[C@@H]2CO[C@@H]3c2ccc(O[C@H]3O[C@H](CO)[C@@H](O)[C@H](O)[C@H]3O)c(OC)c2)ccc1O[C@@H]1O[C@H](CO)[C@@H](O)[C@H](O)[C@H]1O,x,x,x,-11,x
O=[N+]([O-])c1ccc(N/N=C/c2ccc(OCc3cccc4ccccc34)cc2)nc1,7.4µM*,10%,u,14,0%
O=C1CN(C(=O)COC(=O)c2ccc(Br)o2)c2ccccc2N1,x,x,x,-102*,x
CN(c1ccccc1)S(=O)(=O)c1cccc(NC(=O)CCNC(=O)c2ccccc2)c1,u,x,9.3µM*,-4,-17%
Cc1cccn2c(=O)c(C=O)c(N3CCN(c4ccc(F)cc4)CC3)nc12,-3%[5.75 µM],1%,37%,4,4%
O=C(/C=C/c1ccccc1)NCc1ccco1,-12%,1%,51%,-15,0%
COc1ccc(NC(=O)CSc2nc3c(oc4ccccc43)c(=O)n2Cc2ccco2)cc1Cl,x,x,x,-98*,2%
COc1cccc(CNC(=O)Cc2ccc(NC(=O)N3CCSc4ncccc43)cc2)c1OC,x,x,x,0,7%
O=C(/C=C/c1ccc2ccccc2n1)N1CCN(S(=O)(=O)c2ccc(F)cc2)CC1,10µM*,-6%,u,-80*,6%
O=C(NCC1COc2ccccc2O1)c1cccc(S(=O)(=O)N2CCOCC2)c1 (centres undefined),u,x,-3%,-35,-18%
Cc1cc(C)c2c(CC(=O)Nc3cc(C(F)(F)F)ccc3Cl)coc2c1,x,x,x,-6,-2%
Cc1cccnc1NC(=O)CNC(=O)c1cccs1,-15%,x,12%,-16,-2%
